SMILES strings stand for the structures. The campaign covered roughly 2,100 compounds. About 1,100 (52%) were called active. Another 29% or so got no clear call; they are omitted. Calls come from the whole dose curve; as a rule, active = well fitted inhibition curve with a large enough effect; inconclusive = small, poorly fitted or top-dose-only effect; inactive = no such curve, though single readings can be large or run the other way. The set was probably picked from earlier hits. The list shows a part of the results.
% is set by controls: 0 for no effect and ±100 for the full control effect; potency is the fitted concentration of half-maximal effect.

For the test, the target named is DNA dC->dU-editing enzyme APOBEC-3F (Homo sapiens) (UniProt Q8IUX4). In words: qHTS for inhibitors of Vif-A3F interactions: Cherry picks counterscreen. Note: nearly all actives have a fitted effect of over 65% in size. To be noted: HeLa A3F-eYFP/Vif cells, eYFP fluorescence, 24 h; series mostly up to 46.1 µM; activity, negative = inhibitor: at the top concentration. An excerpt: The recent discovery and characterization of host restriction factors, which provide a potent defense to invading retroviruses, has provided new targets for antiviral drug development. APOBEC3G (A3G) and APOBEC3F (A3F) are potent cytidine deaminases that block HIV-1 replication; HIV-1 expresses the Vif protein, which counteracts A3G and A3F by binding to them and inducing their proteasomal degradation. The Vif-A3G and Vif-A3F interactions provide two potential targets for development of small molecules which can interfere with the ability of Vif to degrade A3G or A3F. […] To identify inhibitors that can interfere with Vif mediated degradation of A3G and A3F, we have developed Hela cell lines that stably express A3G or A3F tagged with eYFP at the C-terminal end (A3G-eYFP or A3F-eYFP, respectively) and Vif. In the absence of an inhibitor, Vif induces degradation of A3G-eYFP and A3F-eYFP, and the cells are not fluorescent. In the presence of an inhibitor, it is expected that Vif will be unable to degrade A3G-eYFP and/or A3F-eYFP, resulting in an increase in yellow fluorescence. In this counterscreen assay, Vif A3F was screened against the cherry picks ordered from the MLSMR. NIH Chemical Genomics Center [NCGC] NIH Molecular Libraries Probe Centers Network [MLPCN] MLPCN Grant: MH093245 Assay Submitter (PI): Vinay Pathak, National Cancer Institute
DNA dC->dU-editing enzyme APOBEC-3F (Homo sapiens), sequence (Q8IUX4 whole entry, looked up): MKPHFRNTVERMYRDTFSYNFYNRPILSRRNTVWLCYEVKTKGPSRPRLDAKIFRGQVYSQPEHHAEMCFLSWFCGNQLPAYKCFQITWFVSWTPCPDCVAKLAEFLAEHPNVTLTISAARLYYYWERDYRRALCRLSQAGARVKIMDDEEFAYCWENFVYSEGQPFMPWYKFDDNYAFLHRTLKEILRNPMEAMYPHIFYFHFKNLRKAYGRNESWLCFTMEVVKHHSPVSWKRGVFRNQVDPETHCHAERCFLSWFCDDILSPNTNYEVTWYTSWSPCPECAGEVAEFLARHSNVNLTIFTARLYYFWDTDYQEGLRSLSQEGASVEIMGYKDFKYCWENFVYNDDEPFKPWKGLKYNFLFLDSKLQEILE
A3F-Vif cells were harvested from T225 flask and resuspended in phenol free OPTI-MEM medium with 5% FBS. Then 5 uL of 140,000 cells/mL resuspended cells was dispensed into each well of low base Aurora COC 1,536-well plates (black walled, clear bottom) using a Multidrop Combi dispenser. After overnight culture at 37 deg C with 5% CO2, a total of 23 nL of compounds at 5 selected concentrations from the NPC or positive control (2 mM stock of MG132) in DMSO was transferred to each well of the assay plate using a pintool (Kalypsys, San Diego, CA), and the plates were further incubated at 37 deg C with 5% CO2 for 24 hours. After that, the plates were measured on Acumen Explorer (TTP Lab Tech). The fluorescence was detected by 488 nm/Ex and […].
For `Cc1cc(C)c[n+](-c2nc3ccccc3nc2[N-]S(=O)(=O)c2ccc(Br)s2)c1`, the Potency is 9.2 µM (active). Still for that read-out and setting: under `Cc1ccc(-c2cc(C(=O)N/N=C/c3c[nH]c4ccccc34)[nH]n2)cc1` stands 3.53 µM (active). Turning to `COc1ccc(C(=O)c2sc3nc(C)cc(-c4cccs4)c3c2N)cc1`, the Potency was 20.6 µM (active).

Consider `COc1ccc2cc(-c3nc(Cl)c4c5c(sc4n3)CC(C)CC5)c(=O)oc2c1` (centres undefined), for which the Potency was 20.6 µM (active).

With `CC(NC(=S)Nc1cccc(C(F)(F)F)c1)C(C)(C)C` (centres undefined), the “activity, negative = inhibitor” value was -9.15% (inactive). `O=C1c2ccccc2C(=O)c2c(/C=C/N3CCCCC3)ccnc21`: the Potency is 18.4 µM (active). For the compound `O=C(NC(=S)Nc1ccccc1N1CCCCC1)c1ccccc1`, the “activity, negative = inhibitor” value is -14.4% (inactive).

Take `Cc1cc2nc3c(=O)n(Cc4ccccc4)c(=O)[nH]c3nc2cc1N`: the Potency was 0.125 µM (active). Turning to `O=C1c2cccc3c(N4CCCCC4)ccc(c23)C(=O)N1c1ccccc1O`, the “activity, negative = inhibitor” value is 26.8% (inactive).

On to `CSc1nc2ccccc2cc1/C=C(\C#N)c1cccc(C)c1`, for which the Potency is 11.2 µM (active). Take `COc1ccc(OC)c(NC(=O)Cn2c(=O)n(-c3ccc(Cl)cc3)c(=O)c3c(C)c(C)sc32)c1`: the Potency was 5.8 µM (active). In the case of `COc1ccc(OC)c(C2C=C(c3ccc(C)c(C)c3)Nc3nnnn32)c1` (centres undefined), the Potency was 4.98 µM (active). For the compound `C/C(=N\Nc1nccnc1Cl)c1ccc(Cl)c(Cl)c1`, the “activity, negative = inhibitor” value is -1.06% (inactive). Regarding `COc1cc(C(=O)N/N=C(\C)c2ccccn2)cc(OC)c1OC`, the Potency is 0.559 µM (active).

As for `Cc1ccc(C(=O)NC2c3ccccc3-c3ccccc32)cc1`, the Potency is 3.96 µM (active). Consider `O=C(Nc1ccccc1OC(=O)c1ccccc1)c1ccccc1`, for which the Potency was 15.8 µM (active).

Take `Cn1c(=O)c2c(nc(NC3CCCC3)n2C)n(C)c1=O`: the “activity, negative = inhibitor” value was 7.15% (inactive). In the case of `COc1ccccc1-c1c(C#N)c(N)nc2c1CCc1ccccc1-2`, the Potency was 3.14 µM (active). On the same count and under the same terms, under `O=C(Cn1nc2c(cc1=O)CCCC2)NCc1ccc(Cl)cc1` stands 16.4 µM (active); under `COC(=O)c1ccc(Oc2cc(C)nc(SC)n2)cc1`, 2.8 µM (active); under `O=C(N/N=C/c1cccs1)c1n[nH]c2c1CCC2`, 6.27 µM (active). `COc1cc(-c2noc(C)c2/C=C/c2cccc([N+](=O)[O-])c2)cc(OC)c1OC`: the Potency is 1.58 µM (active). Still for that read-out and setting: the figure for `CC(=O)Nc1cccc(-c2ccnc3c2CC(C(=O)Nc2ccc4c(c2)OCO4)O3)c1` (centres undefined) is 4.44 µM (active).

Take `Cc1ccc(CNC(=O)c2ccc3c(c2)NC(=O)C(CS(=O)(=O)Cc2cccc(C)c2)N3)cc1` (centres undefined): the Potency is 18.4 µM (active). Regarding `COc1ccccc1CNC(=O)c1ccc(Nc2nc3ccccc3n3nnnc23)cc1`, the Potency was 23.1 µM (active). On the same count and under the same terms, under `COc1ccc(-c2n[nH]c(C)c2-c2ccc(OC)c(OC)c2)c(O)c1` stands 7.9 µM (active). Turning to `Cn1nnnc1SCCNCc1cc(Br)ccc1OCc1ccccc1Cl`, the “activity, negative = inhibitor” value was -13.7% (inactive). For `CN(C)c1ccc(/C=N/NC(=O)c2ccccc2Cl)cc1`, the Potency was 3.53 µM (active).

Take `N#CC1=C(N)C(C#N)(C#N)[C@H](c2c(F)cccc2F)[C@H]2CC3(CC=C12)OCCO3`: the Potency was 16.4 µM (active). `Brc1ccc2c(c1)C(c1cccnc1)=NNC(c1cccs1)=N2`: the Potency was 14 µM (active). In the case of `Cc1cccc(C(=O)NC(=S)N2CCc3ccccc3C2)c1`, the “activity, negative = inhibitor” value is 1.57% (inactive).

Take `Cc1ccc(/C=N/NC(=O)c2cc(-c3ccccc3)nc3ccccc23)o1`: the Potency is 14 µM (active). For `Cc1ccc2oc(/N=C(\N)NC(=O)C(C)(C)C)nc2c1`, the “activity, negative = inhibitor” value was 0.425% (inactive). For the compound `CCc1ccc(NC(=O)c2sc3nc(C)c(C(=O)Nc4ccc(C)cc4C)c(-c4ccco4)c3c2N)cc1`, the Potency is 16.4 µM (active). Consider `COc1cccc(C2=CC(c3cccs3)n3nnnc3N2)c1` (centres undefined), for which the Potency is 5.59 µM (active).

On to `C(=C\c1c[nH]c2ccccc12)/c1ccc2ccccc2n1`, for which the Potency was 18.4 µM (active). Regarding `CCN1CCc2c(sc(-n3cccc3)c2C(C)NC(=O)Nc2ccc(C(=O)OC)cc2)C1` (centres undefined), the “activity, negative = inhibitor” value is 8.59% (inactive).

For `CN(C)c1ccc2nc3c(=O)[nH]c(=O)nc-3n(CC(O)C(O)C(O)CO)c2c1` (centres undefined), the Potency is 6.51 µM (active). For `COc1ccccc1NC(=O)c1sc2ncn(CC(=O)Nc3ccccc3)c(=O)c2c1C`, the Potency was 20.6 µM (active). In the case of `COc1cccc(/C=N/NC(=O)c2[nH]nc3c2CCc2ccccc2-3)c1`, the Potency is 2.5 µM (active).

Consider `COc1ccc(C(=O)/C=C/Nc2ccc([N+](=O)[O-])cc2C)c(OC)c1`, for which the Potency was 18.4 µM (active).

For the compound `COc1ccc(NC(=O)c2sc3nc(-c4ccc(OC)cc4)cc(C(F)(F)F)c3c2N)cc1`, the Potency was 7.31 µM (active). In the case of `Cc1ccc2nc(/C(C#N)=C\c3ccc(OC(=O)c4cccs4)cc3)[nH]c2c1`, the Potency is 8.86 µM (active). `CCCN1CCc2c(sc(NC(=O)c3ccc(S(=O)(=O)N(C)c4ccccc4)cc3)c2C(N)=O)C1`: the Potency was 23.1 µM (active). With `CCOC1=C2CN(S(=O)(=O)c3ccc(C)cc3)[C@H](c3cccc4ccccc34)C[C@H]2C(C#N)(C#N)C(C#N)(C#N)C1`, the “activity, negative = inhibitor” value was -5.71% [at 36.9 µM] (inactive).

`CCCOc1ccc(C(=O)Nc2cccc(NC(=O)c3ccc(Cl)cc3Cl)c2)cc1`: the Potency is 20.6 µM (active). As to `COc1ccc(C(=O)NC(=S)NCc2cccnc2)cc1Cl`, the “activity, negative = inhibitor” value is 6.65% (inactive). In the case of `O=C(/C=C/c1ccncc1)c1cc(Cl)ccc1O`, the “activity, negative = inhibitor” value was -16.9% (inactive).

As for `CN(C)c1ccc(/C=C/c2cc(/C=C/c3ccc(N(C)C)cc3)c3ccccc3n2)cc1`, the Potency was 5.17 µM (active).
